From PubChem BioAssay
Only a sample is shown.
TNAP pNPP inh: human TNAP inhibition, p-nitrophenol detection | purified TNAP, pNPP hydrolysis, absorbance 405 nm | AID 615 | 21,000 tested, under 10 active | inhibition, % at 20 µM | P05186;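 also: 0% = DMSO only wells and 100% = 1 mM levamisole wells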
Target sequence (P05186 whole entry, looked up): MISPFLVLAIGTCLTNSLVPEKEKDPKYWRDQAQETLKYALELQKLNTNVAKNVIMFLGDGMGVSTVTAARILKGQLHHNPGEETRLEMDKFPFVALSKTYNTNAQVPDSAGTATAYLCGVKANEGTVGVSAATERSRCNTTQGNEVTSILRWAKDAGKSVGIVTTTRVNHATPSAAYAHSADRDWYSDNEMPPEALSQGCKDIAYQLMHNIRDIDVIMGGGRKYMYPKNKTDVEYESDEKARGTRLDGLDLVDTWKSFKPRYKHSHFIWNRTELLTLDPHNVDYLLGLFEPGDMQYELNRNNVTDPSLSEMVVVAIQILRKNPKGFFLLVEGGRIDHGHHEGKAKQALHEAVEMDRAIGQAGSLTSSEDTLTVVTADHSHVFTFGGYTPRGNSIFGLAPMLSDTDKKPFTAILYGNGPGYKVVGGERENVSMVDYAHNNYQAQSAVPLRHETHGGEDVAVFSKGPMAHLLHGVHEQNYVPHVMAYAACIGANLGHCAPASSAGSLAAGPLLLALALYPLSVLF
TNAP Pi inh: blocks human TNAP phosphate release | inhibition, % at 20 µM | purified TNAP, pNPP, malachite green phosphate absorbance | 21,000 tested, under 10 active
Active calls of the source: *.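 The calls were made as follows: active = inhibition above 50% at the 20 µM single-dose screen; inactive = the rest.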

`CCOC(=O)N1CCC2(CC1)C(C#N)=C(N)Oc1c2c(C)nn1-c1cccc(Cl)c1` gave TNAP pNPP inh -35 and TNAP Pi inh -44.
For CCC(=O)N1CCN(c2ccccc2NC(=O)COc2cc(C)ccc2C(C)C)CC1 the results were TNAP pNPP inh -6 and TNAP Pi inh -6.
For CCCCCOC(=O)Cn1c(N2CCCCCC2)nc2c1c(=O)[nH]c(=O)n2C the results were TNAP pNPP inh 6 and TNAP Pi inh 10.
`O=S(=O)(Nc1ccc(S(=O)(=O)N2CCCCC2)cc1)c1ccc(Br)s1` gave TNAP pNPP inh 7 and TNAP Pi inh -15.
For CC1CN(c2nc3c(c(=O)n(C)c(=O)n3C)n2Cc2c(F)cccc2Cl)CC(C)O1 (stereo not given) the results were TNAP pNPP inh -1 and TNAP Pi inh 8.
For Cc1ccsc1C(C(=O)NC1CCCCC1)N(C(=O)c1csnn1)C1CC1 (stereo not given) the results were TNAP pNPP inh 2 and TNAP Pi inh 16.
COCCN(CC(=O)Nc1ccccc1)S(=O)(=O)c1ccc(S(=O)(=O)N2CCCC2)cc1 was read as TNAP pNPP inh 4 and TNAP Pi inh 7.
`Cn1c(=O)c2cn(Cc3ccc(Cl)cc3)cc2n(C)c1=O` gave TNAP pNPP inh 7 and TNAP Pi inh 10.
CCN(CC)S(=O)(=O)c1cccc2c(N(C)C)cccc12 was read as TNAP pNPP inh 2 and TNAP Pi inh 5.
O=C(NC1CCCC1)C1CCCN1C(=O)Nc1ccc(Cl)cc1 (stereo not given) was read as TNAP pNPP inh 0 and TNAP Pi inh 13.
`CCCOC(=O)C1[C@H]2C(=O)N(CC3CCCO3)C[C@]23C=C[C@H]1O3` (stereo not given in full) gave TNAP pNPP inh 3 and TNAP Pi inh 12.
Screening O=C(CCC1CCCCC1)N1CCN(Cc2ccc3c(c2)OCO3)CC1 returned TNAP pNPP inh -16 and TNAP Pi inh -5.
`COc1ccc(OC)c(NC(=O)CSc2nnc(N)s2)c1` gave TNAP pNPP inh 0 and TNAP Pi inh 5.
Screening O=C(Cn1nc(C(F)(F)F)c2c1CCCC2)NCc1ccco1 returned TNAP pNPP inh 6 and TNAP Pi inh 7.
Screening CCOC(=O)CSc1nnc(Cn2nnc(-c3ccccc3)n2)n1C returned TNAP pNPP inh 0 and TNAP Pi inh 0.
Screening O=C(c1cc2ccccc2oc1=O)N(Cc1ccc2c(c1)OCO2)Cc1ccco1 returned TNAP pNPP inh 2 and TNAP Pi inh 5.
COC(=O)CSc1nc(C)c(Oc2ccccc2)c(=O)[nH]1 was read as TNAP pNPP inh 1 and TNAP Pi inh 5.
For COCCn1c(C)cc(C(=O)CSc2nc(C)nc3sc4c(c23)CCC4)c1C the results were TNAP pNPP inh -2 and TNAP Pi inh 1.
Screening COc1ccc2[nH]c(=O)c(CN(C(=O)C3CCCO3)c3ccc(C)cc3)cc2c1 (stereo not given) returned TNAP pNPP inh 8 and TNAP Pi inh 6.
Screening Cc1ccc(-c2nnn(CC(=O)N3CCN(c4ccccc4)CC3)n2)o1 returned TNAP pNPP inh 2 and TNAP Pi inh 7.
`CN(C)C(CNC(=O)c1cccnc1Sc1ccccc1)c1ccco1` (stereo not given) gave TNAP pNPP inh 2 and TNAP Pi inh 9.
COc1cc(CSc2nnnn2-c2ccc(C)cc2)cc(OC)c1OC was read as TNAP pNPP inh 6 and TNAP Pi inh 14.
O=C(O)C(Cc1c[nH]c2ccccc12)NS(=O)(=O)c1cccc2nsnc12 (stereo not given) was read as TNAP pNPP inh -3 and TNAP Pi inh 4.
Cn1c(Cn2cnc3ccccc32)nnc1SCC(=O)CC(=O)Nc1ccccc1 was read as TNAP pNPP inh 9 and TNAP Pi inh 9.
COc1ccc(C2c3c(-c4cc(Cl)c(C)cc4O)n[nH]c3C(=O)N2Cc2cccnc2)cc1OC (stereo not given) was read as TNAP pNPP inh 3 and TNAP Pi inh 9.
`CS(=O)(=O)c1ccc2nc(NC(NC(=O)c3ccco3)(C(F)(F)F)C(F)(F)F)sc2c1` gave TNAP pNPP inh 6 and TNAP Pi inh 12.
`Cc1noc2nc(-c3cccs3)cc(-c3nnc4n3CCCCC4)c12` gave TNAP pNPP inh 4 and TNAP Pi inh -10.
O=C(NCCc1ccccc1)c1ccccc1NS(=O)(=O)N1CCCC1 was read as TNAP pNPP inh 2 and TNAP Pi inh 9.
Screening CC(C)(C)Sc1nc(O)cc(=O)[nH]1 returned TNAP pNPP inh -3 and TNAP Pi inh 3.
Screening CCOC(=O)CC1=CC(C)(CC(=O)OCC)C(C#N)(C#N)C(N)=C1C#N (stereo not given) returned TNAP pNPP inh -1 and TNAP Pi inh -13.
Screening CSCC[C@H](NC(=O)OC(C)(C)C)c1nnc(SCC=C(C)C)o1 returned TNAP pNPP inh 4 and TNAP Pi inh 12.
`Cn1c(SC/C=C/c2ccccc2)nnc1-c1ccco1` gave TNAP pNPP inh 0 and TNAP Pi inh 7.
`CCOC(=O)C1CCN(C(=O)C2CCCCC2)CC1` gave TNAP pNPP inh 6 and TNAP Pi inh 4.
Screening Cc1ccc(S(=O)(=O)N2CCC(C(=O)OCC(=O)N3CCc4ccccc43)CC2)cc1 returned TNAP pNPP inh -5 and TNAP Pi inh 1.
Cc1c(O)c(CN2CCCC(C)C2)cc2c3c(c(=O)oc12)CCC3 (stereo not given) was read as TNAP pNPP inh 1 and TNAP Pi inh 4.
For Cc1cccc(OCCc2nnc(N)s2)c1C the results were TNAP pNPP inh 3 and TNAP Pi inh -15.
For Cc1ccnc(N2CCC(C(=O)Nc3cccc(C(F)(F)F)c3)CC2)n1 the results were TNAP pNPP inh 2 and TNAP Pi inh 5.
For N#Cc1c(NC(=O)CSc2ncnc3sccc23)oc(-c2ccco2)c1-c1ccco1 the results were TNAP pNPP inh 2 and TNAP Pi inh 5.
`CCCC(=O)Nc1cc(Cl)ccc1N1CCN(C(=O)CC)CC1` gave TNAP pNPP inh 0 and TNAP Pi inh 0.
COc1ccc(/C(O)=C2/C(=O)C(=O)N(CCCN(C)C)C2c2ccco2)cc1Cl (stereo not given) was read as TNAP pNPP inh 7 and TNAP Pi inh 11.
CC(C)(C)NC(=O)c1ccccc1-c1nc(-c2ccccc2Cl)no1 was read as TNAP pNPP inh 3 and TNAP Pi inh 9.
`CN(C)S(=O)(=O)c1ccc(C(=O)Nc2ccnn2C2CCCCC2)cc1` gave TNAP pNPP inh -2 and TNAP Pi inh -3.
Screening CN(CC(=O)Nc1ccncc1)S(=O)(=O)c1ccc(Cl)cc1 returned TNAP pNPP inh 3 and TNAP Pi inh -21.
For CCOc1ccccc1NC(=O)c1ccccc1-c1nc(-c2ccccc2OC)no1 the results were TNAP pNPP inh 3 and TNAP Pi inh -19.
`CCCn1c(SCc2cc(=O)[nH]c3ccccc23)nc2c1c(=O)n(C)c(=O)n2C` gave TNAP pNPP inh 4 and TNAP Pi inh 12.
`Cc1cc(C(=O)OCC(=O)N2CCN(c3ccccc3)CC2)c2ccccc2n1` gave TNAP pNPP inh 3 and TNAP Pi inh -4.
Screening COc1ccc(N/C(C)=C2/C(=O)C(=O)N(CCO)C2c2ccc(Br)cc2)cc1 (stereo not given) returned TNAP pNPP inh 0 and TNAP Pi inh 10.
CSc1nsc(SCC(=O)N2CCN(c3ccccc3)CC2)n1 was read as TNAP pNPP inh -2 and TNAP Pi inh 3.
For O=C1CC(N(Cc2ccco2)C(=O)Nc2ccc(F)cc2)C(=O)N1c1ccc(F)cc1 (stereo not given) the results were TNAP pNPP inh 3 and TNAP Pi inh -1.
